Over roughly 33,000 sequences, “E-score (-0.5 to 0.5)” has its median near -0.016; the highest 2% begin near 0.32. The full list was thinned out, with the highest values kept by preference.

This assay has as its target T1, Stp1 (UniProt B3LFK1).
T1 sequence: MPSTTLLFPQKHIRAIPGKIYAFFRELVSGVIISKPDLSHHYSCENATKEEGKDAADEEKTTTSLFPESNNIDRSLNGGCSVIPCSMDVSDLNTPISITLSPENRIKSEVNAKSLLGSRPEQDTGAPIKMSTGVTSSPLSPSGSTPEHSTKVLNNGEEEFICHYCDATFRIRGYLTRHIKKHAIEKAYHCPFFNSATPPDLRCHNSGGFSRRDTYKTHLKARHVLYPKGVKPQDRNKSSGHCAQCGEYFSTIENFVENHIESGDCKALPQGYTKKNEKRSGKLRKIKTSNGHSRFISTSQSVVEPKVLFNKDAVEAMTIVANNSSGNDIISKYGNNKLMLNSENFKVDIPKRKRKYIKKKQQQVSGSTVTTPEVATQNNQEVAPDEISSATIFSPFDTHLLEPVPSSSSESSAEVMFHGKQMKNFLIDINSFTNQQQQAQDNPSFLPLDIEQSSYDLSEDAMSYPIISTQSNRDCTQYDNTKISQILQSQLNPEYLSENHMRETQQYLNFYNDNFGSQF
Nature of the assay: PBM E-score (8-mer binding enrichment) (E-score (-0.5 to 0.5)); higher = stronger / more preferred TF binding. The settings on record: protein concentration: 200 nM; construct: GST-full length. The procedure:
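Universal 'all 10-mer' protein binding microarrays (Agilent AMADID 015681) probed with GST-tagged S. cerevisiae TFs (full-length or DBD) made by in vitro transcription/translation (PURExpress), about 100-200 nM. Bound TF was detected with fluorescent anti-GST. Each ungapped 8-mer (which stands for itself and its reverse complement) is scored by the PBM enrichment score (E-score), a modified Wilcoxon-Mann-Whitney statistic from -0.5 to +0.5, computed with the Universal PBM Analysis Suite. Scale: above 0.35 generally sequence-specific binding.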
As for AGCGCAGA, the “PBM E-score” value was determined as -0.0529. Next, ACGCGCCT: 0.34; GCGTACGC: -0.0472.

Consider ACTGCCGC, for which the “PBM E-score” value came out at 0.412.

As to CGCGCTGA, the “PBM E-score” value is -0.0138.

For the sequence CCGACTTA, the “PBM E-score” value turned out to be 0.0516.

Take AGTTGAGG: the “PBM E-score” value was -0.0375.

Turning to GTTGTGGA, the “PBM E-score” value was -0.0929. Consider AGGGAGCA, for which the “PBM E-score” value is -0.403. Take CCCCGCAG: the “PBM E-score” value was -0.0786. The value for CTTATAGC was -0.0511; that for AGTGCGGC was 0.379.

Take AGTAGTCG: the “PBM E-score” value was -0.0173. As to AGCGCGAC, the “PBM E-score” value was -0.149.

CTTGCTCC: the “PBM E-score” value was -0.0209.

As to GTGGTCTA, the “PBM E-score” value is -0.307. As for ATGCCGCC, the “PBM E-score” value was 0.386. As for CACTAGTG, the “PBM E-score” value was 0.056.

As to GCGTGGGA, the “PBM E-score” value turned out to be -0.0429. The value for CCCCGCCG was 0.0774; that for AAGGGATA was -0.00219; that for GTTCTCAA was 0.2. The value for ATGGTGCC was 0.372. The value for CAGCGCGG was 0.211; that for ACCGCACC was 0.0883. As for ACGAGCCG, the “PBM E-score” value came out at 0.336.

As to ACGGCTCT, the “PBM E-score” value is 0.454. For the sequence AGCTACTG, the “PBM E-score” value was -0.229.

With CGGCAAAG, the “PBM E-score” value is 0.264. For the sequence CGGCGTCA, the “PBM E-score” value is 0.399. Next, CGGCCGCA: 0.325; CGGCCGGA: -0.15.

As for TCGAGGCA, the “PBM E-score” value was 0.195. The value for CTTATAAA was 0.115.

For the sequence AAGCCGTA, the “PBM E-score” value stood at 0.398. On to AATGCACT, for which the “PBM E-score” value was 0.109. GATAAGGC: the “PBM E-score” value stood at 0.216. For the sequence TATGGCGA, the “PBM E-score” value turned out to be 0.0899. GATTGTCC: the “PBM E-score” value worked out at -0.0756.

Consider CCGAGGCC, for which the “PBM E-score” value was -0.22. Next, GTCACGGA: -0.0129. Next, CAACGCCA: 0.0795; CAGCATCA: 0.0143. Regarding AGATGCAA, the “PBM E-score” value is -0.0126. Regarding CACGGCGA, the “PBM E-score” value was 0.474. The value for ATCGAGTG was 0.141; that for ACGAGGTA was -0.0774. Next, AAGCTAAG: -0.136; ACCGTACC: -0.0289. Next, AGGCCTTC: -0.188; GCTGGTCC: -0.253. As for CCACGGCG, the “PBM E-score” value stood at 0.478. Next, GCTACTGA: -0.0112; AATGCCGG: 0.137. The value for CCTCCTCG was -0.21; that for ATGAGCTG was -0.175. The value for ACCCGTTC was 0.0622; that for GGAGTACA was -0.00077; that for GCCTGGTA was -0.227. Take CATGGCGA: the “PBM E-score” value turned out to be -0.0243. The value for GCCATTGA was 0.226; that for AGTATATG was -0.0746; that for ACGGCATC was 0.48. Next, ACTAAAGT: -0.0712; GGCATTAC: 0.364; ATCGTTCG: 0.0636.

On to CCGCCGCC, for which the “PBM E-score” value is 0.194. The value for AATATAAT was 0.0522. The value for AGGCGCAG was 0.188.

In the case of GTTTCTCA, the “PBM E-score” value was -0.115. With CCGTGCCC, the “PBM E-score” value is 0.365.

With AAGGCCGC, the “PBM E-score” value worked out at 0.314. As to ATTTGGAA, the “PBM E-score” value is 0.0474.

For the sequence GCCGGCGA, the “PBM E-score” value was -0.00476. Next, GAAATGCC: 0.358; CGCACCAA: 0.213. With CCCGTCTA, the “PBM E-score” value was -0.0264. As for GATGCGGC, the “PBM E-score” value stood at 0.47. On to CCCGCGCC, for which the “PBM E-score” value was 0.297. As to CGGCGAAG, the “PBM E-score” value was 0.292.

GCACGGCC: the “PBM E-score” value is 0.415. Next, ACCTGATG: -0.102; TATGCGGA: 0.207; ATCCGGAT: -0.0475. Next, ATCTTTAG: 0.0678; TAGCCGGA: -0.0486. The value for CCTCGGCA was 0.282. Regarding CTCATCTC, the “PBM E-score” value was 0.0521.

For the origin of these results see the supplement of paper PMC3334620.
